# Compound activity deposited in PubChem BioAssay by National Center for Advancing Translational Sciences (NCATS).
# KDM5B inh: blocks human KDM5B histone demethylase activity. Potency, µM (titrated, usually from 57.7 µM), usual class: inhibitors. Q9UGL1. actives 2.6% (n = 220,000). KDM5B demethylase, FDH-coupled NADH fluorescence (FDH is formaldehyde dehydrogenase); note: potency is the fitted concentration of half-maximal effect; 0% is about no effect; nearly all actives have a fitted effect of over 70% in size
#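 Coupled FDH/NAD⁺ fluorescence readout. KDM5BΔAP 200 nM final; compound titration, 10 min RT preincubation; substrate mix 12.5 µM H3K4me3, 25 µM 2-OG, 50 µM Fe(II), 100 µM ascorbate, 0.25 mM NAD⁺, 0.25 U/mL FDH; ΔRFU over 30 min.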
# IP6K1 inhibitor: IP6K1 kinase inhibition | actives 0.81% (n = 140,000) | activity change, % (series mostly up to about 58 µM) | IP6K1 kinase, ADP-Glo luminescence, 2 h; hits give low values | AID 1645851; in the data active = activity change below about -25%; note: % is set by controls: 0 for no effect and ±100 for the full control effect
# Target sequence (Q92551 whole entry, looked up): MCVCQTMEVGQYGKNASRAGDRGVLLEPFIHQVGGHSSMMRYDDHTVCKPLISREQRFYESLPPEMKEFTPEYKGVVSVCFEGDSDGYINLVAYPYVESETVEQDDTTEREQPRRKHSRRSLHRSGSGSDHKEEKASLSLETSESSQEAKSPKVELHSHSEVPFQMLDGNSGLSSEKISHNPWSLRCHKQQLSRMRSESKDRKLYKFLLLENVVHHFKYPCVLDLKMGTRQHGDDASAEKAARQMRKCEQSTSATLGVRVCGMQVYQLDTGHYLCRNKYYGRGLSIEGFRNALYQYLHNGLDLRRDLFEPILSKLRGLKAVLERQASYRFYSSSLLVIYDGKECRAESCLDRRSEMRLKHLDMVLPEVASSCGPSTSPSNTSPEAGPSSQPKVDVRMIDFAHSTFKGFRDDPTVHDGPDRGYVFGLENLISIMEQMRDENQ
#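 ADP-Glo luminescence measures ADP made by human IP6K1 during a 2 h RT reaction with ATP/IP6 (mix at 1.3 mM/130 uM); top library doses 57.5 and 19.1 uM final.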
# * = called active by the depositor; i = inactive; ? = inconclusive; . = no result given; ! = not active in a repeat. A selection: hits, their analogues and other compounds. The true share with any hit is near 2.8%.
SMILES,KDM5B inh,IP6K1 inhibitor
COc1cc(-c2ccnc3nc(C4CCC4)nn23)cc(OC)c1OC,22.4µM*,-5.8
Cc1cccnc1NC(=O)CCc1ncc(-c2ccccc2)o1,i,.
COc1ccccc1-n1c(=O)c(C(=O)N2CCCC2)nc2cccnc21,.,1.1
OC[C@@H]1O[C@H](CNC2CCOCC2)[C@H](N2CCN(c3ccccn3)CC2)[C@@H]1O,?,0.5
CCn1cc(-c2cc(C(=O)N3CCCCCC3)c3cccc(C)c3n2)cn1,31.6µM*,0.7
CCCOc1cccc(-c2cc3c(cc2OC)C(CO)CC(C)(C)CO3)c1 (stereo not drawn),.,-7.8
Nc1ccc(-c2cccc3c(=O)cc(N4CCOCC4)oc23)cc1,.,8.4
CCc1cnc(N2CCC(COc3ccc4c(cnn4CC[S+](C)(=O)[O-])c3)CC2)nc1,31.6µM*,-11.8
CCCc1nc(CN(CC)C(=O)c2ccc(NC(=O)C3CCC3)cc2)no1,i,-3.3
O=C1N(Cc2ccccc2F)CCOC12CCN(Cc1ccccc1)CC2,?,7.5
O=C(O)c1cccc(C2CCCN(C(=O)c3ccc4c(c3)ncn4CCO)C2)c1 (stereo not drawn),i,-6.1
COc1ccc(-c2cn(C)c(=O)n3cc(CN(C)C)nc23)cc1OC,35.5µM*,-5.6
COc1cc(F)ccc1-c1cc(C(=O)NCc2cccnc2)c2c(c1)ncn2C,35.5µM*,-3.7
O=C(c1ccc(F)cc1)N(Cc1ccco1)C1CC1,i,.
Cc1ccc(CNC(=O)c2cc3c(N(C)Cc4ccccc4)nc(C)cn3n2)cc1,28.2µM*,4.1
Cc1ccc(-c2noc([C@@H]3Cc4nc[nH]c4CN3C(=O)NC(C)C)n2)cc1,?,0.1
CCN1CC(C(=O)NCc2ccc(-c3ccc(F)cc3)o2)CCC1=O (stereo not drawn),?,4.3
Cc1noc(-c2cccn3c(CNC(=O)c4cccc(F)c4)nnc23)n1,?,21.9
COc1cccc(CNC(=O)c2cc3c(N4CCCC4)nc(C)cn3n2)c1,i,-15.7
O=C(NCCNc1ncccn1)NCCC(c1ccccc1)c1ccccc1,i,.
O=C(Nc1ccc(F)cc1)c1ccc2cc[nH]c2n1,112µM*,5.5
CCn1nc(-c2ccc(C)c(S(=O)(=O)NC3CC3)c2)c2c(c1=O)CCCC2,i,.
CCc1noc(-c2ccn3c(CNC(=O)CCc4ccc(OC)cc4)nnc3c2)n1,?,12.6
O=C(N[C@@H]1C[C@H](Cn2cc(CN3CCS(=O)(=O)CC3)nn2)[C@@H](O)[C@H]1O)C1CCCC1,?,-3.8
COc1ccc(CNC(=O)c2cc3c(N4CCSCC4)nc(C)cn3n2)cc1,?,6.2
SMILES,KDM5B inh,IP6K1 inhibitor
Cn1ncc2c(C(=O)NCc3ccccc3)cc(-c3cccnc3)nc21,.,14.0
COc1cc(SC)ccc1C(=O)N[C@H]1CCN2C(=O)[C@@H](CC(=O)O)NC(=O)[C@@H]2C1,i,-9.5
Cc1ccc(C(CNC(=O)COc2cc(C)cc(C)c2)N2CCCCC2)cc1 (stereo not drawn),i,.
COC(=O)[C@@H]1CCCN1c1ccc(-c2nc(-c3ccccc3F)no2)cn1,25.1µM*,3.4
O=C1CCN(Cc2ccncc2)CCCC(C(=O)NCCCN2CCCc3ccccc32)CCN1 (stereo not drawn),14.1µM*,-2.9
Cc1ccc(S(=O)(=O)NC[C@H]2O[C@@H](CC(=O)N3CCN(c4ccccc4)CC3)[C@H](O)[C@@H]2O)cc1,i,3.5
CN(Cc1ccccc1)C(=O)C1(C)COCc2cnc(Nc3ccccc3)nc21 (stereo not drawn),i,-2.6
CCc1noc(-c2cccn3c(CNC(=O)c4ccccc4)nnc23)n1,28.2µM*,16.4
CCC(CC)C(=O)NC[C@H]1O[C@@H](CC(=O)N2CCN(c3ccccn3)CC2)[C@H](O)[C@@H]1O,31.6µM*,2.5
N#Cc1ccccc1CN1CCN(c2nccc(CCC(F)(F)F)n2)CC1,i,10.7
COCC(=O)Nc1ccc(-c2noc([C@@H]3CCCN3Cc3ccc(OC(F)(F)F)cc3)n2)cn1,i,12.9
COc1cccc([S+](=O)([O-])NC2CCN(c3ccc4nnc(-c5ccccc5)n4n3)C2)c1 (stereo not drawn),.,2.6
Cc1ccc(/C=N/NC(=O)C(c2ccccc2)c2ccccc2)s1,i,.
COc1ccc(-c2ccc(C(=O)NCc3ccc(F)cc3F)cc2)nn1,.,11.8
COCCN1C(=O)c2ccccc2C(C(=O)NCCc2ccccc2)C12CCCCC2 (stereo not drawn),i,13.7
CC(C)C(=O)N1CCC(COc2ccc3c(cnn3CC[S+](C)(=O)[O-])c2)CC1,i,-11.4
COc1ccc(-c2onc(C)c2C(=O)NCc2cccs2)cc1,i,9.0
O=C(c1cccc(Cl)c1)N1CCC(N2CCCCCC2=O)CC1,i,6.1
CCOC(=O)N1CCN(C(=O)CN(c2cc(C)ccc2OC)S(C)(=O)=O)CC1,i,.
Cc1ccc(S(=O)(=O)NC[C@H]2O[C@@H](CC(=O)N3CCN(c4ccccn4)CC3)[C@H](O)[C@@H]2O)cc1,28.2µM*,-4.3
O=C(NCc1nnc2ccc(-c3ccc(Cl)cc3)nn12)c1cccc(Br)c1,28.2µM*,13.6
Cc1nnc2n1CCC(NC(=O)c1cccn1C)CC2 (stereo not drawn),20µM*,-2.4
